Screening results as filed in PubChem BioAssay.
Shown is part of a subset that was picked to be rich in hits.
CBX7 AlphaScr – CBX7 chromodomain binding inhibitors, primary screen, biochemical, AlphaScreen; Chromobox protein homolog 7 (Homo sapiens), O95931; AlphaScreen His6-CBX7 / biotin-H3K27me3 peptide binding; hits give low values; normalised signal (fraction of DMSO) (concentration not given with the values); 1.1% of 66,000 active; AID 1224903, 2016; in the data active = normalised signal below about 0.5
Target sequence (O95931 whole entry, looked up): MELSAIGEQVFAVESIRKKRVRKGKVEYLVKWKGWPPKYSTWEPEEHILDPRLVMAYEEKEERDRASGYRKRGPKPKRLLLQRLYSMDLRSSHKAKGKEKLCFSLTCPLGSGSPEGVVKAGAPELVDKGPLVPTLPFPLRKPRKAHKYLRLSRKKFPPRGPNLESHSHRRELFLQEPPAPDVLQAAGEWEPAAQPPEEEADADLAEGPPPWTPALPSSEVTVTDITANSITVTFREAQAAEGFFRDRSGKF
The depositor's hits bear a star.

SMILES | CBX7 AlphaScr
CCCCn1c(CCCNC(=O)Cc2ccccc2)nc2ccccc21 | 1.1
CN1CCN(C(=O)c2cc(-c3ccc4c(c3)OCO4)on2)CC1 | 0.99
CC(C)c1ccc(NC(=O)C(c2ccc3c(c2)OCO3)N2CCc3ccccc32)cc1 (stereo unspecified) | 0.66
Cc1ccc(-c2nc3c(cnn3-c3ccccc3)c(=O)n2-c2ccccc2)cc1 | 0.98
CCOC(=O)c1cnc2c(C)c(Cl)ccc2c1Nc1ccc(C)c(C)c1 | 1.2
O=C(c1ccc2c(=O)n3c(nc2c1)CCCCC3)N1CCCc2ccccc21 | 0.9
CCN(CC)S(=O)(=O)c1ccc(C(=O)Nc2nnc(-c3ccccc3Cl)o2)cc1 | 1
CCOC(=O)c1ccc(NC(=O)c2cccc3c2C(=O)N(C2CCCCC2)C3)cc1 | 1
CCCCOc1ccc(C(=O)Nc2sc3c(c2C(N)=O)CCCC3)cc1 | 0.99
CCOc1ccc(-c2nnc(Nc3ccc(C(=O)N(C)C)cc3)c3ccccc23)cc1 | 1
CCn1cc(C(=O)N2CCCCC2)c(=O)c2ccc(C)nc21 | 1.1
Clc1ccc2nc(-c3ccccn3)c(Nc3ccc4c(c3)OCO4)n2c1 | 0.58
COc1ccc(-c2cn(-c3ccc(Cl)cc3)c(SCC(=O)Nc3cccc(C)c3)n2)cc1OC | 0.53
CCN(CC)S(=O)(=O)c1ccc2c(c1)N(CC(=O)N(CC(C)C)CC(C)C)C(=O)CS2 | 0.97
CN(C)CCCN1C(=O)CCn2c(-c3ccccc3)c(-c3ccccc3)c3cccc1c32 | 0.49*
COc1ccccc1OCc1nc2ccccc2n1Cc1ccccc1 | 1.1
OC(CN1CCCCC1)Cn1c2ccccc2c2ccccc21 (stereo unspecified) | 0.86
CCCSCCCNC(=O)C1CCN(c2nn3c(=O)cc(C)nc3s2)CC1 | 1
COC(=O)c1c(NC(=O)c2ccc(F)cc2)sc2c1CCCCC2 | 1.7
COc1cccc(C2C(=O)N(C3CCCCC3)CC(=O)N2C2CCCc3ccccc32)c1 (stereo unspecified) | 1.2
CC(=O)Nc1cccc(N2C(=O)CC(Cc3ccc(C)cc3)C2=O)c1 (stereo unspecified) | 1.1
COc1ccc(-c2nnc(Nc3cccc(O)c3)c3ccccc23)cc1 | 0.43*
N#Cc1nc(-c2ccc(F)cc2)oc1N1CCCCCC1 | 0.79
O=C(CCc1cn(Cc2ccccc2)c2ccccc12)NCc1ccccc1Cl | 0.49*
Cc1nn(CC(O)Cn2c(C)c(C)c3ccccc32)c(C)c1Br (stereo unspecified) | 0.44*
SMILES | CBX7 AlphaScr
CCN1CCN(c2cc(C)c3cc(NC(=O)c4ccc(Cl)nc4)ccc3n2)CC1 | 0.95
COc1ccc(-c2csc(Nc3ccc(S(N)(=O)=O)cc3)n2)cc1C | 0.55
Cc1cccc(C)c1Nc1c(-c2cccs2)nc2ccccn12 | 1.1
Cc1nnc(NC(=O)c2ccc(S(=O)(=O)N3CCCCCC3)cc2)o1 | 0.002*
O=C(CCc1ccccc1)NC(c1ccc(Cl)cc1)c1ccc2cccnc2c1O (stereo unspecified) | 0.62
CCOC(=O)c1cnc2ccc(OCC)cc2c1N1CCN(c2ccccc2OC)CC1 | 0.46*
O=C1CN(C(=O)COc2ccccc2)C(c2ccccc2)c2cc(Br)ccc2N1 (stereo unspecified) | 0.48*
CCOC(=O)c1cnc2c(OC)cccc2c1N1CCN(c2ccccc2F)CC1 | 0.43*
COc1ccc(Nc2nc(-c3ccccc3F)nc3ccccc23)c(OC)c1 | 1.4
COC(=O)CCSc1nc2c(c(=O)[nH]1)C(C)(C1CCCCC1)Cc1ccccc1-2 (stereo unspecified) | 0.92
COC(=O)c1c[nH]n2c(NC3CCC(C)CC3)c(-c3cccc(F)c3)nc12 (stereo unspecified) | 0.33*
CC1CCC(NC(=O)C2c3cccn3CC(=O)N2c2ccc(Cl)cc2)CC1 (stereo unspecified) | 0.99
Cc1nc(Nc2ccccc2F)c2c(C)c(C)sc2n1 | 0.47*
COc1ccc(-c2nc(-c3ccccc3)c(-c3cccs3)[nH]2)cc1OC | 0.51
Cc1nc(NCCc2ccc3c(c2)OCCO3)c2cc(-c3ccccc3)sc2n1 | 0.36*
CCc1cc(-c2n[nH]c(C)c2Oc2ccccc2)c(O)cc1OC | 0.6
COc1ccc(Nc2cc(C)nc3c2ccc2ccccc23)cc1OC | 0.81
COc1ccc(NC2c3ncccc3C(=O)N2Cc2ccc(F)cc2)cc1 (stereo unspecified) | 0.64
COc1ccc(C2NCCc3c2[nH]c2ccccc32)cc1CSc1nc2ccccc2[nH]1 (stereo unspecified) | 0.89
CCOc1cc2c(cc1OCC)C1C(C(=O)Nc3ccccc3CC)c3ccccc3C(=O)N1CC2 (stereo unspecified) | 1
Cc1cc(C)c(OCC(O)Cn2cnc3ccccc32)c(C)c1 (stereo unspecified) | 0.48*
COc1ccc(NC(=O)c2ccc3c(c2)C(=O)N(c2cccc(C)c2)C3=O)cc1 | 0.82
COc1ccc(-c2n[nH]c(C)c2-c2ccc(F)cc2)c(O)c1 | 0.74
CC(C)CSc1oc(-c2cccs2)nc1S(=O)(=O)c1ccc(F)cc1 | 0.89
Cn1c(C(=O)N2CCCC(C(=O)NCCC3=CCCCC3)C2)cc2sccc21 (stereo unspecified) | 0.88
SMILES | CBX7 AlphaScr
COc1ccc(CNc2ccc3c(c2)ncn3C)cc1OC | 1
COc1ccc(N2C(=O)c3ccc(C(=O)Nc4ccccc4C(=O)O)cc3C2=O)cc1 | 1.1
CCOc1ccc(CCNC2CC(=O)N(c3ccc(OC)cc3)C2=O)cc1OCC (stereo unspecified) | 1
CC(NS(=O)(=O)c1ccc(F)cc1)C(c1cccs1)N1CCN(C)CC1 (stereo unspecified) | 1
c1ccc(-c2nc3ccccn3c2Nc2ccc3c(c2)OCCO3)nc1 | 0.073*
COc1ccc(Nc2c(-c3ccc(O)cc3)nc3cnccn23)cc1OC | 0.96
Cc1c(C(=O)Nc2ccccc2C(N)=O)sc2nc(-c3ccccc3)cn12 | 0.96
COc1ccccc1Cc1nc2ccccc2nc1SCC(=O)Nc1ccc(C)c(Cl)c1 | 0.97
CC1(C)CC(=O)C2=C(C1)NC(=O)CC2c1cccc(C(F)(F)F)c1 (stereo unspecified) | 1.1
O=C1Nc2ccccc2Oc2cc([N+](=O)[O-])cc(Oc3cccc(Cl)c3)c21 | 0.37*
Cc1ccc(-c2nnc(Nc3cccc(O)c3)c3ccccc23)cc1 | 0.42*
O=C(NC1CC1)c1ccc2c(c1)N(Cc1cccc(Cl)c1)C(=O)c1ccccc1S2 | 1.1
Cc1ccc(S(=O)(=O)Nc2nc3ccccc3nc2N2CCN(C)CC2)cc1 | 1
c1ccc(-c2csc(Nc3cccc4ccccc34)n2)cc1 | 0.82
Cc1ccc(F)c(NC(=O)CN2C(=O)CSc3ccccc32)c1 | 1
COc1ccc(-c2noc(CCC(=O)N(C)c3ccccc3F)n2)cc1 | 1.1
N#Cc1nc(COc2ccccc2F)oc1N1CCCC1 | 0.88
Cc1c(Cl)cccc1Nc1nc(-c2cccnc2)cs1 | 0.88
O=C(CCn1nc(-c2ccc(Cl)cc2)ccc1=O)NCc1ccc2c(c1)OCO2 | 1
COc1ccc(OC)c(NC(=O)CCCN2C(=O)c3cccnc3C2=O)c1 | 0.77
O=C(c1cc(-c2ccc(Br)cc2)on1)N1CCN(c2ccc(F)cc2)CC1 | 0.99
Cc1ccccc1OCc1nc(C#N)c(N2CCOCC2)o1 | 0.86
COc1ccc(-n2c3c(cc(C(=O)Nc4ccc(OC)cc4OC)c2=O)C(=O)CC(C)(C)C3)cc1 | 1.1
Cc1ccn2c(Nc3ccc(C(C)C)cc3)c(-c3ccsc3)nc2c1 | 1
O=C(Nc1ccc2[nH]c(=O)[nH]c2c1)c1ncn[nH]1 | 0.39*
CCOc1ccc(-c2nc(CSCC(=O)NCCc3ccc(C)cc3)c(C)o2)cc1 | 0.86
CCCn1cnc2cc(NCc3ccc(OC)cc3OC)ccc21 | 0.88
Cc1c(Cl)cccc1Nc1nc(-c2cccs2)cs1 | 0.84
CCOC(=O)N1CCc2c(sc(NCc3cccs3)c2C(=O)Nc2ccc(OC)cc2OC)C1 | 0.86
